Values joined by “and” are separate entries in the source; they are usually repeats but may differ in a detail not shown here. Identical values can stand only once. About 83,000 compounds went through this panel and 20% of them were active in at least one assay; those are over-represented in the sample as a whole.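 96-well plates, one dose, 48 hours. Percent growth reported; active if below 10.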 Active and inactive are the calls of the source.

For this assay, the system named is MDA-MB-468 breast. The experiment in a line: NCI-60 one-dose screen, 48 h (100 = growth as untreated, 0 = no growth, -100 = all killed). As to conditions: 10 µM unless noted.
With `CCOc1ccc(NC2=C(Cl)C(=O)c3nc(C)ccc3C2=O)cc1`, the growth was -95.2% (active). For `CC1(C)CC[C@]2(C(=O)O)CC[C@]3(C)C(=CC[C@@H]4[C@@]5(C)CC/C(=N\OCCC#N)C(C)(C)[C@@H]5CC[C@]43C)[C@@H]2C1` the value was 106% (inactive); for `COC(=O)[C@]12CC[C@@H](C)[C@H](C)[C@@H]1C1=CC[C@@H]3[C@@]4(C)C(C=O)=C[C@@](C)(COS(C)(=O)=O)C4[C@H](O)C[C@@]3(C)[C@]1(C)CC2` (stereo not given in full), -64.7% (active).

On to `C[N+](C)(C)C(=O)c1ccccc1`, for which the growth was 101% (inactive). The figure for `N#Cc1c2c([nH]c(=O)c1C(N)=O)CCCCC2` is 109% (inactive); for `COc1cc2c(cc1O)[C@@]1(C)[C@H](c3ccccc3Br)OC(=O)N1CC2` it is 61.1% (inactive); for `COc1cc(-c2n[nH]nc2-c2ccccn2)cc(OC)c1OC` it is 104% (inactive). For `O=C1/C(=C/C=C/c2ccco2)SC(=S)N1c1ccccc1` the value was -9.4% (active). The figure for `O=S1(=O)C=C(c2ccccc2)C(c2ccccc2)=C1` is -68.5% (active); for `NC(N)=Nc1ccc(Oc2cccc(NC(N)=Nc3ccc(Cl)c(C(F)(F)F)c3)c2)cc1` it is 10.1% (inactive); for `COc1c(C(=O)Nc2ccc(C)c(Br)c2)ccc2ccccc12` it is 87.9% (inactive). As to `O=C1Nc2cc(-c3cccc([N+](=O)[O-])c3)ccc2/C1=C/c1ccc[nH]1`, the growth is -7.17% (active). For `Cc1[nH]c(C(=O)Nc2ccccc2OC2CCNCC2)c(Cl)c1Cl` the value was 16.2% (inactive); for `Oc1c(I)cc(I)cc1CNCCCN(Cc1ccccn1)Cc1ccccn1`, -55.7% (active).

For `CN1CCN(CC(=O)Nc2nc(-c3cccc(NS(=O)(=O)c4cccc5c(N(C)C)cccc45)c3)cs2)CC1`, the growth was 38.7% (inactive). The figure for `Cc1cc2nc(CO)[nH]c2cc1C` is 135% (inactive); for `COc1ccc(-n2c(SCc3cc(OC)c(OC)c(OC)c3)nc3ccc(C)cc3c2=O)c(OC)c1` it is 17.1% (inactive); for `COC(=O)[C@H](C)NC(=O)NC(=O)NC(=O)CI` it is 70.2% (inactive). For `O=C(Cn1nnc2ccccc21)Nc1ccc(-c2nc3ccccc3s2)cc1` the value was -23.8% (active); for `CNC(=O)c1cc(Oc2ccc3nc(NC(=O)c4cc(N5CCOCC5)cc(C(F)(F)F)c4)sc3c2)ccn1`, 63.7% (inactive).

`Cc1nc(N)sc1-c1ccnc(Nc2ccc(N3CCOCC3)cc2)n1`: the growth was 34.1% (inactive). With `O=C1c2ccccc2C(=O)c2cc(Cn3c[n+](Cc4ccc5ccccc5c4)c4ccccc43)ccc21`, the growth was -27.6% (active). The figure for `COc1cc(-c2nc(-c3nnc(-c4ccc(F)c(Cl)c4)o3)c3ccccn23)cc(OC)c1OC` is 52.5% (inactive); for `COc1ccc(-n2[nH]c3c(cnc4ccccc43)c2=O)cc1` it is 108% (inactive) and 99.5% (inactive). In the case of `COCCOc1ccc(-c2nc3ccc(-c4nc5ccc(N6CCN(C)CC6)cc5[nH]4)cc3[nH]2)cc1`, the growth is -22.5% (active). With `O=C(CSc1nc2ccccc2c(=O)n1-c1ccccc1)Nc1ccc(C(=O)/C=C/c2ccc(Cl)cc2)cc1`, the growth was 121% (inactive).

As to `C#Cc1nc(C2=C(C)C(OC(=O)CCC(=O)O)CC2)cs1` (stereo not given), the growth is 99.6% (inactive). For `Cc1ccc2c(c1)nc(C)n2-c1ncnc2c1CC(C)c1cc(O)ccc1N2C` (stereo not given) the value was 10% (inactive); for `O=C1c2c(c3c4ccc(Br)cc4oc3c3[nH]c4ccccc4c23)C(=O)N1O`, 45.3% (inactive). Regarding `CCN1CCN(c2cc(C)c3cc(NC(=O)c4ccc(OC)c(OC)c4)ccc3n2)CC1`, the growth is 1.89% (active). For `COc1ccc(-c2ccccc2)cc1C(=O)c1ccc(-c2ccccc2)cc1` the value was 64.6% (inactive); for `CCCCC/C=C/CCC(=O)N[C@H]1[C@H](Oc2c3cc4cc2Oc2ccc(cc2Cl)[C@@H](O[C@@H]2O[C@H](CO)[C@@H](O)[C@H](O)[C@H]2NC(C)=O)[C@@H]2NC(=O)[C@H](NC(=O)[C@@H]4NC(=O)[C@H]4NC(=O)[C@@H](Cc5ccc(c(Cl)c5)O3)NC(=O)[C@@H](N)c3ccc(O)c(c3)Oc3cc(O)cc4c3)c3ccc(O)c(c3)-c3c(O[C@H]4O[C@H](CO)[C@@H](O)[C@H](O)[C@@H]4O)cc(O)cc3[C@H](C(=O)O)NC2=O)O[C@H](CO)[C@H](O)[C@@H]1O`, 110% (inactive); for `COc1ccc(/C=C2/C(=O)N=C3N2NC(c2ccccc2)=CN3c2ccccc2)cc1`, 88.9% (inactive). On to `CCOC(=O)c1cnn(CC(C)O)c1NC(=O)NCc1ccccc1C(F)(F)F` (stereo not given), for which the growth was 103% (inactive).

`CN1C(=O)N(C)C2C1NN=c1s/c(=C\c3ccccc3)c(=O)n12` (stereo not given): the growth was 23.8% (inactive).

In the case of `c1ccc(C2NCCNC2c2ccccc2)cc1` (stereo not given), the growth was 111% (inactive). The figure for `COc1ccc(-c2nc(Cl)c3c(C)nn(-c4ccc(F)cc4)c3n2)cc1` is 105% (inactive); for `NCCCOc1cc2ccccc2cc1C(=O)NCCCOc1cc2ccccc2cc1C(=O)Nc1ccc(Cl)cc1O` it is -89.6% (active); for `O=C(Nc1ccc(C2=NCCCN2)cc1)c1ccc(C(=O)Nc2ccc(C3=NCCCN3)cc2)nc1` it is 102% (inactive). For `O=C(Nc1ccccc1O)c1ccc(-c2ccc(Cl)cc2Cl)o1` the value was 80.8% (inactive).

(Values after PubChem BioAssay (NCI).)
